Reference: PubChem BioAssay (Tox21)
Inconclusive results are not listed. Calls of active or inactive are those of the source. Unless noted, the call rests on the fitted dose curve; in most records, active means well fitted curve in the direction sought with a large enough effect in the repeat runs; inconclusive means weak or mixed curves; inactive means no such curve, though single readings can be large; an effect the other way counts as inactive or inconclusive.

Legend:
[1] = biological target: Peroxisome proliferator-activated receptor delta (Homo sapiens) (UniProt Q03181); test: qHTS assay to identify small molecule agonists of the peroxisome proliferator-activated receptor delta (PPARd) signaling pathway (AID 743212; calls by dose curve)
How it was run: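 Tox21 library screened in GeneBLAzer PPARd UAS-bla HEK293H cells. After compound treatment at 37 C, a FRET-based beta-lactamase substrate was applied for 2 h and fluorescence recorded.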

[2] = qHTS assay to identify small molecule antagonists of the peroxisome proliferator-activated receptor delta (PPARd) signaling pathway - cell viability counter screen (AID 743213); further: nearly all actives have a fitted effect of over 50% in size
How it was run: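 Same-well viability: cells pre-incubated 5 h, dosed with compound plus 300 nM L165041, kept 17 h at 37 C, FRET substrate 2 h RT, then CellTiter-Glo 30 min RT and luminescence.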

[3] = biological target: Peroxisome proliferator-activated receptor delta (Homo sapiens) (UniProt Q03181); test: qHTS assay to identify small molecule antagonists of the peroxisome proliferator-activated receptor delta (PPARd) signaling pathway (AID 743215; active means well fitted inhibition curve with a large enough effect in the signal ratio in the repeat runs, not every such curve was filed as active; the % refers to the signal ratio;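 further: cells stimulated with agonist L165041 at 300 nM final during compound exposure; series mostly up to about 62 µM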)
How it was run: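 Cells: HEK293H with a UAS-driven beta-lactamase reporter responsive to PPARd. Compounds were co-added with L165041 (300 nM, final) and incubated 17 h at 37 C before a 2 h room-temperature FRET substrate step and fluorescence reading.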

[4] = qHTS assay to identify small molecule agonists of the farnesoid-X-receptor (FXR) signaling pathway - cell viability counter screen (AID 743218); further: nearly all actives have a fitted effect of over 45% in size
How it was run: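 Cells were seeded, left 5 h at 37 C and 5% CO2, then dosed with compound in DMSO for 16 h. After the beta-lactamase FRET read, CellTiter-Glo was added and luminescence measured 30 min later.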

[5] = qHTS assay to identify small molecule antagonists of the farnesoid-X-receptor (FXR) signaling pathway - cell viability counter screen (AID 743221; active means well fitted cell-killing curve with a large enough effect in the repeat runs, not every such curve was filed as active; further: nearly all actives have a fitted effect of over 50% in size)
How it was run: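 CellTiter-Glo, 30 min RT, luminescence; same wells as the LiveBLAzer FRET read. Cells: FXR-UAS-bla HEK 293T. Treatment: compound with chenodeoxycholic acid 50 uM final, 16 h at 37 C.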

[6] = biological target: Vitamin D3 receptor (Homo sapiens) (UniProt P11473); test: qHTS assay to identify small molecule agonists of the vitamin D receptor (VDR) signaling pathway (AID 743222; calls by dose curve)
How it was run: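 Cells carrying a VDR-driven beta-lactamase reporter are seeded at 2,000 per well and rested 4 h. Compounds in DMSO are added for 16 h at 37C, and FRET substrate fluorescence is measured after 2 h at room temperature.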

[7] = biological target: Vitamin D3 receptor (Homo sapiens) (UniProt P11473); test: qHTS assay to identify small molecule antagonists of the vitamin D receptor (VDR) signaling pathway (AID 743223; active means well fitted inhibition curve with a large enough effect in the signal ratio in the repeat runs, not every such curve was filed as active; the % refers to the signal ratio)
How it was run: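 After VDR-bla cells are plated and left 4 h at 37C, DMSO-dissolved compounds and 3 nM (final) calcitriol agonist are added. Incubation continues 16 h at 37C; FRET beta-lactamase substrate then develops 2 h at room temperature.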

[8] = qHTS assay to identify small molecule agonists of the vitamin D receptor (VDR) signaling pathway - cell viability counter screen (AID 743224); further: series mostly up to about 63 µM; nearly all actives have a fitted effect of over 50% in size
How it was run: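 Cells: VDR-bla, 2,000/well, settled 4 h. Treatment: compounds in DMSO, 16 h, 37C/5% CO2. Readout: CellTiter-Glo luminescence after 30 min RT.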

Measured: Potency

Peroxisome proliferator-activated receptor delta (Homo sapiens), sequence (Q03181 whole entry, looked up): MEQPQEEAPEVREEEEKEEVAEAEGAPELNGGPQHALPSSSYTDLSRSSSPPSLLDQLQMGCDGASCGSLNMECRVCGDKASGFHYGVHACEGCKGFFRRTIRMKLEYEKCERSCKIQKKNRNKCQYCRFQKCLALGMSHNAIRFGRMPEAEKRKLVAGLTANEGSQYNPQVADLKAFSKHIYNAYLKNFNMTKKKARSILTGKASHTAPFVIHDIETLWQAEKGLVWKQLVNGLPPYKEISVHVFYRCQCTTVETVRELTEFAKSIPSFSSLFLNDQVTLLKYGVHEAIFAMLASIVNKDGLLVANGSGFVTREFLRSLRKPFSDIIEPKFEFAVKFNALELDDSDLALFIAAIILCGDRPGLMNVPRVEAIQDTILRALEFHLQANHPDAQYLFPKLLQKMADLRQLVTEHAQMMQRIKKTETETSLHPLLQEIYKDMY
Vitamin D3 receptor (Homo sapiens), sequence (P11473 whole entry, looked up): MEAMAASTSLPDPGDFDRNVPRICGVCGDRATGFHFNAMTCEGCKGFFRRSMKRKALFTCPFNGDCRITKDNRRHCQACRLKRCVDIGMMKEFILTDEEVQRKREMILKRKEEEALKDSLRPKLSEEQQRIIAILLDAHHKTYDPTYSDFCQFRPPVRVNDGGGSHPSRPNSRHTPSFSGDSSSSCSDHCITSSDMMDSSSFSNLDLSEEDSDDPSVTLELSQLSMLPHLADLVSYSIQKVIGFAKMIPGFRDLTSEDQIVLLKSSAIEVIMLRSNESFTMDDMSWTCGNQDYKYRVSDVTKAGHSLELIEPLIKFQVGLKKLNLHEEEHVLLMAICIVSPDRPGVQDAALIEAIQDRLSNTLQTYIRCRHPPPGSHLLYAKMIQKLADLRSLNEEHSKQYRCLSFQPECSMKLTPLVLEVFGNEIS

CC1(C)NC(=O)NC1=O
inactive: [1] | [2] | [3] | [4] | [5] | [6] | [7]

Cc1ccc(S(=O)(=O)N=C=O)cc1
inactive: [1] | [2] | [3] | [4] | [5] | [6] | [7]

NCCCCCCN
inactive: [1] | [2] | [3] | [4] | [5] | [7] | [8]

COCCOC(=O)c1ccccc1C(=O)OCCOC
inactive: [1] | [2] | [3] | [4] | [5] | [7]

CCCCCC(=O)O
inactive: [1] | [2] | [3] | [4] | [5] | [6] | [7]

CC(=O)OCc1ccco1
inactive: [1] | [2] | [3] | [4] | [5] | [7]

CCCCCCCCCCCCCCCC(=O)OC(C)C
inactive: [1] | [2] | [3] | [4] | [5] | [6] | [7] | [8]

CCCCCCCCCCCCCCCCO
inactive: [1] | [2] | [3] | [4] | [5] | [6] | [7] | [8]

COc1ccccc1OCC(O)CO (centres undefined)
inactive: [1] | [2] | [3] | [4] | [5] | [6] | [7]

O=c1[nH]cnc2[nH]ncc12
inactive: [1] | [2] | [3] | [4] | [5] | [6] | [7] | [8]

CCNc1cccc(C)c1
inactive: [1] | [2] | [3] | [4] | [5] | [7]

COCCCN
inactive: [1] | [2] | [3] | [4] | [5] | [6] | [8]

COC(=O)c1cccnc1
inactive: [1] | [2] | [3] | [4] | [5] | [6] | [7] | [8]

CCNC(=S)NCC
inactive: [1] | [2] | [3] | [4] | [5] | [6] | [7] | [8]

CCCCOC(=O)c1ccc(N)cc1
inactive: [1] | [2] | [3] | [4] | [5] | [6] | [7] | [8]

COc1ccc(C)cc1N
inactive: [1] | [2] | [3] | [4] | [5] | [7] | [8]

CN(C)c1ccc(O)c2c1C[C@H]1C[C@H]3[C@H](N(C)C)C(=O)C(C(N)=O)=C(O)[C@@]3(O)C(=O)C1=C2O
inactive: [1] | [2] | [3] | [4] | [5] | [6] | [7]

C=CC[N+](C)(C)CC=C
inactive: [1] | [2] | [3] | [4] | [5] | [6] | [7]

CCCOC(=O)c1ccccc1
inactive: [1] | [2] | [3] | [4] | [5] | [6] | [7] | [8]

CC1(C)CC(N)CC(C)(CN)C1 (centres undefined)
inactive: [1] | [2] | [3] | [4] | [5] | [8]

C=CC(C)CCCC(C)(C)O (centres undefined)
inactive: [1] | [2] | [3] | [4] | [5] | [7] | [8]

CC(CCO)CC(C)(C)C (centres undefined)
inactive: [2] | [4] | [5]

C=CCCCCCCCCC(=O)O
inactive: [2] | [4] | [5] | [6] | [7] | [8]

Cc1ccc2ncccc2c1
inactive: [1] | [2] | [3] | [4] | [5] | [8]

CNC(=S)N(C)C
inactive: [2] | [4] | [5] | [7]

CCCCCCO
inactive: [2] | [4] | [5] | [6] | [7] | [8]

CCCCCCCO
inactive: [2] | [4] | [5] | [7]
